Assay results: PubChem BioAssay AID1159580 (chemical genetic matrix, 2015)
The whole screen tested about 5,500 compounds, of which about 2,000 (36%) were called active. Not shown: some 18% with an inconclusive outcome. No stated cut-off is given here; in the data, active means normalized growth mostly below about 0.91 (no sharp cut-off); inconclusive means no clear call, values can overlap the other calls; inactive means mostly above about 0.92. This is one part of the list.

Test: chemical genetic growth profiling, strain panel (AID 1159580);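 further: tested at 20 µM; growth read once vehicle control cultures reached saturation at 30 °C; 1 = growth at the plate median or of vehicle wells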
Conditions: growth OD

Measured: normalized growth

Nc1nc(=S)c2[nH]cnc2[nH]1
inactive: S. cerevisiae deletion strains, locus YJR075W, strain HOC1, stronger effect = lower value 1.03 | S. cerevisiae deletion strains, locus YKL009W, strain mrt4, stronger effect = lower value 1 | S. cerevisiae deletion strains, locus YKL068W, stronger effect = lower value 1 | S. cerevisiae deletion strains, locus YKL085W, strain MDH1 (second series), stronger effect = lower value 1.02 | S. cerevisiae deletion strains, locus YKL085W, strain MDH1, stronger effect = lower value 1.02 | S. cerevisiae deletion strains, locus YKL160W, strain elf1, stronger effect = lower value 0.943 | S. cerevisiae deletion strains, locus YKL190W, strain CNB1, stronger effect = lower value 1 | S. cerevisiae deletion strains, locus YKR001C, strain vps1, stronger effect = lower value 1.01 | S. cerevisiae deletion strains, locus YKR026C, strain gcn3, stronger effect = lower value 0.976 | S. cerevisiae deletion strains, locus YKR091W, strain srl3, stronger effect = lower value 0.975 | S. cerevisiae deletion strains, locus YLL001W, strain dnm1, stronger effect = lower value 1 | S. cerevisiae deletion strains, locus YLL026W, stronger effect = lower value 0.983 | S. cerevisiae deletion strains, locus YLL041C, strain sdh2, stronger effect = lower value 0.984 | S. cerevisiae deletion strains, locus YLR027C, strain aat2, stronger effect = lower value 0.992 | S. cerevisiae deletion strains, locus YLR039C, strain RIC1, stronger effect = lower value 1.08 | S. cerevisiae deletion strains, locus YLR058C, strain SHM2, stronger effect = lower value 1.01 | S. cerevisiae deletion strains, locus YLR102C, strain apc9, stronger effect = lower value 0.999 | S. cerevisiae deletion strains, locus YLR113W, strain HOG1, stronger effect = lower value 0.984 | S. cerevisiae deletion strains, locus YLR221C, strain rsa3, stronger effect = lower value 1.03 | S. cerevisiae deletion strains, locus YLR258W, strain gsy2, stronger effect = lower value 0.961 | S. cerevisiae deletion strains, locus YLR262C, strain YPT6 (second series), stronger effect = lower value 1 | S. cerevisiae deletion strains, locus YLR262C, strain YPT6, stronger effect = lower value 1.07 | S. cerevisiae deletion strains, locus YLR268W, strain sec22, stronger effect = lower value 1.01 | S. cerevisiae deletion strains, locus YLR320W, strain mms22, stronger effect = lower value 0.992 | S. cerevisiae deletion strains, locus YLR330W, strain CHS5, stronger effect = lower value 1.01 | S. cerevisiae deletion strains, locus YLR342W, strain FKS1 (second series), stronger effect = lower value 1 | S. cerevisiae deletion strains, locus YLR342W, strain FKS1, stronger effect = lower value 0.957 | S. cerevisiae deletion strains, locus YLR357W, strain rsc2, stronger effect = lower value 0.937 | S. cerevisiae deletion strains, locus YLR370C, strain arc18, stronger effect = lower value 0.974 | S. cerevisiae deletion strains, locus YLR371W, strain rom2, stronger effect = lower value 1 | S. cerevisiae deletion strains, locus YLR384C, strain iki3, stronger effect = lower value 0.97 | S. cerevisiae deletion strains, locus YLR418C, strain cdc73, stronger effect = lower value 1 | S. cerevisiae deletion strains, locus YML016C, strain PPZ1, stronger effect = lower value 1.01 | S. cerevisiae deletion strains, locus YML032C, strain rad52, stronger effect = lower value 0.996 | S. cerevisiae deletion strains, locus YML120C, strain ndi1, stronger effect = lower value 0.983 | S. cerevisiae deletion strains, locus YML124C, strain tub3, stronger effect = lower value 0.998 | S. cerevisiae deletion strains, locus YMR058W, strain fet3, stronger effect = lower value 1 | S. cerevisiae deletion strains, locus YMR078C, strain ctf18, stronger effect = lower value 0.997 | S. cerevisiae deletion strains, locus YMR125W, strain sto1, stronger effect = lower value 0.952 | S. cerevisiae deletion strains, locus YMR129W, stronger effect = lower value 0.971 | S. cerevisiae deletion strains, locus YMR205C, strain PFK2, stronger effect = lower value 0.995 | S. cerevisiae deletion strains, locus YMR223W, strain ubp8, stronger effect = lower value 0.985 | S. cerevisiae deletion strains, locus YMR231W, strain pep5, stronger effect = lower value 0.987 | S. cerevisiae deletion strains, locus YMR263W, strain SAP30, stronger effect = lower value 1 | S. cerevisiae deletion strains, locus YMR307W, strain GAS1, stronger effect = lower value 1.02 | S. cerevisiae deletion strains, locus YNL067W, strain RPL9B, stronger effect = lower value 1.02 | S. cerevisiae deletion strains, locus YNL071W, strain lat1, stronger effect = lower value 0.981 | S. cerevisiae deletion strains, locus YNL128W, strain TEP1, stronger effect = lower value 1.03 | S. cerevisiae deletion strains, locus YNL153C, strain GIM3, stronger effect = lower value 0.992 | S. cerevisiae deletion strains, locus YNL183C, strain NPR1, stronger effect = lower value 0.956 | S. cerevisiae deletion strains, locus YNL209W, strain ssb2, stronger effect = lower value 0.98 | S. cerevisiae deletion strains, locus YNL233W, strain BNI4, stronger effect = lower value 1.01 | S. cerevisiae deletion strains, locus YNL248C, strain rpa49, stronger effect = lower value 0.92 | S. cerevisiae deletion strains, locus YNL250W, strain rad50, stronger effect = lower value 0.992 | S. cerevisiae deletion strains, locus YNL271C, strain bni1, stronger effect = lower value 1 | S. cerevisiae deletion strains, locus YNL298W, strain CLA4, stronger effect = lower value 1.01 | S. cerevisiae deletion strains, locus YNL307C, strain MCK1, stronger effect = lower value 1 | S. cerevisiae deletion strains, locus YNL322C, strain KRE1 (second series), stronger effect = lower value 0.963 | S. cerevisiae deletion strains, locus YNL322C, strain KRE1, stronger effect = lower value 1.02 | S. cerevisiae deletion strains, locus YNR049C, strain mso1, stronger effect = lower value 0.979 | S. cerevisiae deletion strains, locus YNR052C, strain pop2, stronger effect = lower value 0.999 | S. cerevisiae deletion strains, locus YOL006C, strain TOP1, stronger effect = lower value 1.06 | S. cerevisiae deletion strains, locus YOL012C, strain htz1 1.07 | S. cerevisiae deletion strains, locus YOL147C, strain pex11, stronger effect = lower value 0.995 | S. cerevisiae deletion strains, locus YOR001W, strain rrp6, stronger effect = lower value 1.01 | S. cerevisiae deletion strains, locus YOR061W, strain CKA2, stronger effect = lower value 1.01 | S. cerevisiae deletion strains, locus YOR069W, strain VPS5, stronger effect = lower value 1.01 | S. cerevisiae deletion strains, locus YOR070C, strain gyp1, stronger effect = lower value 0.973 | S. cerevisiae deletion strains, locus YOR080W, strain dia2, stronger effect = lower value 0.996 | S. cerevisiae deletion strains, locus YOR083W, strain WHI5, stronger effect = lower value 0.914 | S. cerevisiae deletion strains, locus YOR106W, strain vam3, stronger effect = lower value 0.96 | S. cerevisiae deletion strains, locus YOR136W, strain idh2, stronger effect = lower value 0.999 | S. cerevisiae deletion strains, locus YOR144C, strain elg1, stronger effect = lower value 0.999 | S. cerevisiae deletion strains, locus YOR184W, strain ser1, stronger effect = lower value 1.01 | S. cerevisiae deletion strains, locus YOR231W, strain MKK1, stronger effect = lower value 1.02 | S. cerevisiae deletion strains, locus YOR265W, strain rbl2, stronger effect = lower value 0.991 | S. cerevisiae deletion strains, locus YOR270C, strain vph1, stronger effect = lower value 1.03 | S. cerevisiae deletion strains, locus YOR290C, strain snf2, stronger effect = lower value 0.942 | S. cerevisiae deletion strains, locus YOR316C, strain cot1, stronger effect = lower value 0.997 | S. cerevisiae deletion strains, locus YPL051W, strain arl3, stronger effect = lower value 0.964 | S. cerevisiae deletion strains, locus YPL055C, strain LGE1, stronger effect = lower value 1.02 | S. cerevisiae deletion strains, locus YPL078C, strain atp4, stronger effect = lower value 0.95 | S. cerevisiae deletion strains, locus YPL106C, strain sse1, stronger effect = lower value 0.977 | S. cerevisiae deletion strains, locus YPL240C, strain hsp82, stronger effect = lower value 1.02 | S. cerevisiae deletion strains, locus YPL241C, strain CIN2, stronger effect = lower value 1.01 | S. cerevisiae deletion strains, locus YPL256C, strain CLN2, stronger effect = lower value 0.964 | S. cerevisiae deletion strains, locus YPR119W, strain clb2, stronger effect = lower value 1.01 | S. cerevisiae deletion strains, locus YPR141C, strain kar3, stronger effect = lower value 0.997 | S. cerevisiae deletion strains, locus YPR163C, strain tif3, stronger effect = lower value 1 | S. cerevisiae deletion strains, locus YPR167C, strain met16, stronger effect = lower value 1 | S. cerevisiae deletion strains, strain wtn01, stronger effect = lower value 0.98 | S. cerevisiae strains, strain wild type, stronger effect = lower value 1.01
